Screening data as filed in PubChem.
The list is not random: actives were taken first. Their share in the collection is about 12%.
ALDH1A1 inh: blocks purified human ALDH1A1 activity | Potency, µM (titrated, usually from 75.3 µM), inactives show at the highest dose activity, negative = inhibition, actives largely listed as inhibitors | 7.3% of 220,000 active | Purified ALDH1A1, NADH fluorescence, propionaldehyde substrate | P00352; active means well fitted inhibition curve with a large enough effect, not every such curve was filed as active; inconclusive means small, poorly fitted or top-dose-only effect, or another doubt; inactive means no such curve, though single readings can be large or run the other way;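 further: plate controls were no enzyme wells and a reference inhibitor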
Target sequence (P00352 whole entry, looked up): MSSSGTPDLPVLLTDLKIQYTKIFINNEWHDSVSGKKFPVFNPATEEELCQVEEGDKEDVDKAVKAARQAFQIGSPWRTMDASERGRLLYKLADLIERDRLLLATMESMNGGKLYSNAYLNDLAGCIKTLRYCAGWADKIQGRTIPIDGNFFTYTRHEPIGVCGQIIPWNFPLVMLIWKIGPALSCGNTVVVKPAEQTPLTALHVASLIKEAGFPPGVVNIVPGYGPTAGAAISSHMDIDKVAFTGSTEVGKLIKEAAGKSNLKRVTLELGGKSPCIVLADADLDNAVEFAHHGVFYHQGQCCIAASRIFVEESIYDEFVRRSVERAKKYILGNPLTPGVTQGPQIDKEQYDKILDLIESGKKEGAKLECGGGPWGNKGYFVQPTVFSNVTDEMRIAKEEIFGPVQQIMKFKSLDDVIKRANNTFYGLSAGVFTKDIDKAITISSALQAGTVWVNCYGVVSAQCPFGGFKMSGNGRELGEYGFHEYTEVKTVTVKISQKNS
PLK1 PBD block: blocks phosphopeptide binding to human PLK1 polo-box domain; Potency, µM, without a hit: max response, negative = inhibition, actives largely listed as inhibitors; 2.8% of 360,000 active; AID 720504; Plk1 PBD binding of FITC phosphopeptide, fluorescence polarization; further: series mostly up to about 57 µM; nearly all actives have a fitted effect of over 65% in size
RORgamma inh: inhibitors of mouse ROR gamma transcriptional activity | Potency, µM (doses to about 53.6 µM), inactives show at the highest dose activity change, negative = inhibition, actives largely listed as inhibitors | 5.4% of 310,000 active | Drosophila S2 Gal4-RORgamma UAS-luciferase reporter, 20 h; further: nearly all actives have a fitted effect of over 60% in size
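Drosophila Schneider cells stably carrying a metallothionein-driven Gal4 DBD–ROR gamma fusion and a UAS-Photinus luciferase reporter were exposed to compound for 1 hr, then induced with copper sulfate (700 uM final) for 20 hr at ambient temperature before luminescence reading.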
Gal4-VP16 FLuc: Gal4-VP16 reporter inhibition counter-screen; Drosophila S2 Gal4-VP16 UAS-luciferase, luminescence, 20 h; Potency, µM (series often up to 53.6 µM), inactives show top-dose activity, negative = inhibition, most hits filed as inhibitors; 3.5% of 310,000 active;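 further: Gal4-VP16 expression switched on by copper sulfate through the metallothionein promoter; nearly all actives have a fitted effect of over 50% in size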
Sfp PPTase inh: Sfp phosphopantetheinyl transferase inhibition; Q9F4F7; Biochemical Sfp PPTase activity, qHTS; Potency, µM, for the others: largest response in the series, negative = inhibition, most hits filed as inhibitors; 3.5% of 310,000 active;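 further: the enzyme is Sfp with the accession as filed and its product quenches rhodamine fluorescence; 0% = enzyme reaction without inhibitor and -100% = no enzyme wells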
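After 15 min at room temperature with compound, 15 nM Sfp received 5 uM rhodamine-CoA plus 12.5 uM BHQ-2-ybbR (50 mM Hepes pH 7.6, 10 mM MgCl2). Rate came from the fluorescence difference over 30 min, ex 525/em 598 nm.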
The depositor's hits bear a star; u = inconclusive; x = no result given; [ ] = another dose, or the depositor's remark. Unless noted, the call rests on the fitted dose curve; in most records, active means well fitted curve in the direction sought with a large enough effect; inconclusive means small, poorly fitted or top-dose-only effect, or another doubt; inactive means no such curve, though single readings can be large; an effect the other way counts as inactive or inconclusive. Unless noted, on the % scale 0 is the no-effect control and ±100 the full control effect; potency means the concentration at half of the fitted maximal effect.

SMILES | ALDH1A1 inh | PLK1 PBD block | RORgamma inh | Gal4-VP16 FLuc | Sfp PPTase inh
CCn1c(-c2cc(-c3ccc(C)cc3)nc3ccccc23)n[nH]c1=S | u | -21% | 1.1µM* | -19% | -9%
O=C(CCS(=O)(=O)c1ccc(F)cc1)Nc1nc(-c2ccncc2)cs1 | x | 12µM* | 38% | -14% | 13µM*
CCOC(=O)c1sc(NC(=O)c2ccc(S(=O)(=O)N(C)C)cc2)nc1C | u | -18% | 0.25µM* | -28% | 4%
O=C(N/N=C\c1ccc(O)c([N+](=O)[O-])c1)C1COc2ccccc2O1 (centres undefined) | x | -2% | 26% | 5% | -3%
COc1cccc(C(=O)N2CCC2(C)C(=O)O)c1 (centres undefined) | x | -2% | x | x | x
CC(C)(C)c1ccc(-c2nc(C=O)c3ccccn23)cc1 | u | 2% | -29% | 11% | 14%
COc1ccc(-n2c(Cc3cccn3C)nnc2SCC(=O)NCC2CCCO2)cc1 (centres undefined) | -13% | 4% | -12% | -10% | 50µM*
COC(=O)Cc1c(O)ccn(Cc2ccc3c(c2)OCO3)c1=O | 12% | -15% | -20% | -18%[10 µM] | 3%
CSc1ccc(N/N=C(/C#N)S(=O)(=O)C(C)(C)C)cc1 | 11% | 21µM* | u | -16% | 1%
O=C(CC(NC(=O)C(F)(F)F)c1ccccc1)Nc1nnc(CCc2ccccc2)s1 (centres undefined) | 17% | u | 18% | 8% | 18µM*
O=C(CSC1=NC(=O)C(Cc2ccccc2)C(=O)N1)Nc1ncc(Br)cc1Br (centres undefined) | 40µM* | -20% | 19% | 0% | u
CCN(CC(=O)Nc1ccc(NC(C)=O)cc1)C(=O)c1cc(-c2ccccc2Cl)nc2ccccc12 | x | 5% | x | x | x
CSc1ccc(CN2CCN(C(C)C)C(CCO)C2)cc1 (centres undefined) | 0% | -3% | 0% | -4% | 3%
COc1ccc(C(=O)CC(=O)c2ccccc2O)cc1 | x | -13% | 7.9µM* | 6.3µM* | 12%
O=C(NCc1ccccc1)c1cc(-c2cccs2)on1 | -5% | -6% | 20% | 5% | 22%
Cc1ccc2[nH]c(C(=O)NN=C3CCCCC3)c(-c3ccccc3)c2c1 | 1.4µM* | -18% | 5µM* | 10µM* | -9%
C[C@H]1C=CC(=O)C[C@H]1c1c(F)cccc1Cl | x | x | -4% | -14% | -6%
Cc1ccc2cc(/C=N/NC(=O)c3ccccc3O)c(Cl)nc2c1 | 1% | -24% | 2.8µM* | u | 3%
COC(=O)c1ccc(N2C(=O)CC(N(C)CCc3ccc(OC)c(OC)c3)C2=O)cc1 (centres undefined) | 3.5µM* | -3% | u | -1% | -14%
CSc1nc(-c2ccc(Cl)cc2Cl)[nH]c(=O)c1C#N | 15% | u | 3% | -3% | 33%
Clc1ccc(-c2csc(N/N=C\c3cccnc3)n2)cc1 | 8% | 1% | -5% | u | 56µM*
Cc1sc2ncnc(OCC(=O)N3CCN(C(=O)c4ccco4)CC3)c2c1C | 3.2µM* | -3% | -41% | -5% | 8%
Cc1[nH]n(-c2ccccc2)c(=S)c1C=Nc1cccc([N+](=O)[O-])c1 | 5.6µM* | 3.4µM* | 1.8µM* | 7.1µM* | -92%
CC(=O)Nc1ccc(S(=O)(=O)N2CCC(c3nnc(-c4ccc(C)cc4)o3)CC2)cc1 | x | -16% | 14µM* | u | 50µM*
CN(C)S(=O)(=O)Oc1ccsc1C(=O)Nc1ccc(Cl)cc1 | 7% | -8% | -41% | 25µM* | 12%
SMILES | ALDH1A1 inh | PLK1 PBD block | RORgamma inh | Gal4-VP16 FLuc | Sfp PPTase inh
Cc1ccc(S(=O)(=O)c2nc(N3CCOCC3)sc2Cl)cc1 | u | -21% | -12%[0.365 µM] | x | 50µM*
COc1ccccc1CN1CCCC2(CCN(C(=O)c3cccn3C)CC2)C1 | 8% | x | 0% | -7% | -5%
CCCCS/C(N)=N/N=C/c1ccccc1O | -5% | -11% | 0.63µM* | 1.1µM* | 13%
Cn1cccc1C(=O)N1CCC2(CCCN(C(=O)Nc3cccc(C#N)c3)C2)CC1 | 4% | x | -12% | -5% | 25%
CCCNC(=O)C1(C)CCN(C(=O)c2ccc3snnc3c2)C1 (centres undefined) | x | 4% | x | x | x
CC1(C)CC2CC(C)(CN2C(=O)c2cc(-c3ccc(O)cc3)on2)C1 (centres undefined) | x | -2% | 39% | -17% | 19%
Cc1ccc2c(C(=O)CN3CCC4(CC3)OCCO4)c(C)[nH]c2c1 | 4% | -2% | 29% | -2% | 18%
O=C(N/N=C/C=C/c1ccc([N+](=O)[O-])cc1)C1COc2ccccc2O1 (centres undefined) | 25µM* | -8% | 10µM* | 11µM* | -24%
CCN(CC)c1ccc(/C=N/Nc2ccc(C)cc2)c(O)c1 | 10µM* | u | 1% | -5% | 40µM*
Cc1csc(=O)n1CC(=O)Nc1ccc(Cl)c(Cl)c1 | x | -16% | x | x | x
Cn1cccc1C(=O)N1CCC2(CCCN(Cc3nccs3)C2)CC1 | -3% | x | 28% | 14% | 8%
CN(CCC#N)C(=O)COC(=O)c1cccnc1Nc1ccccc1F | 6% | 27µM* | -8% | -1% | 9%
O=C(N/N=C/C(Cl)=C/c1ccc([N+](=O)[O-])cc1)C(=O)Nc1ccccc1C(=O)O | u | -24% | 49% | u | 35µM*
C[C@H](O)[C@@H]1CN2CCc3c([nH]c4ccccc34)[C@@H]2C[C@@H]1N(C)Cc1cc(Cl)cc(Cl)c1 | x | 0% | x | x | x
CNc1nc(OC)nc(N2CCOCC2)n1 | -2% | -6% | -27% | 3% | 30%
CC(=O)OCC(CO)OC(C)=O (centres undefined) (tested in a mixture with another compound) | x | x | 9% | -2% | 0%
Cc1cc(-c2nnc(-c3ccccc3)c(-c3ccccc3)n2)c(C)o1 | 6.3µM* | -21% | -2% | -8% | 14µM*
Cc1ccccc1S(=O)(=O)Cc1ccc(C(=O)NC2CCC(C)CC2)o1 (centres undefined) | x | 27µM* | 1% | 0% | 1%
COC(=O)[C@@H]1C[C@@]2(O)[C@@H](O)[C@@H](O)[C@@H](O)C[C@H]2N1Cc1cc(F)ccc1F | u | x | 3% | -3% | -23%
O=C(Nc1ccccc1)N1CCC2(CCNCC2)CC1 | -5% | x | -23% | 1% | 0%
Cc1ccc(-c2csc3nc4cc(C(=O)NC5CCC(O)CC5)ccc4c(=O)n23)cc1 (centres undefined) | x | -22% | 4% | -7% | 56µM*
Cc1sc2nc(COC(=O)c3ccc(N4CCCC4)c([N+](=O)[O-])c3)[nH]c(=O)c2c1C | 18µM* | -6% | -7% | -22% | -12%
